# Assay results as given in PubChem BioAssay (Tox21).
# Results filed as inconclusive are left out. A call without a number means that no potency is given here. The source made the active and inactive calls. Unless noted, the call rests on the fitted dose curve.
# Legend:
# [1] = Nuclear factor erythroid 2-related factor 2/antioxidant responsive element (Nrf2/ARE) small molecule agonists: qHTS cell viability counter screen in human keratinocytes (AID 1919968; active means well fitted curve in the direction sought with a large enough effect in the repeat runs; an effect the other way counts as inactive or inconclusive; further: nearly all actives have a fitted effect of over 55% in size; further: potency means the concentration at half of the fitted maximal effect)
# How it was run: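 Cells of the KeratinoSens line were plated at 1,500 per well and left for 5 h before compound transfer from DMSO stocks. After a 23 h incubation (37 C, 5% CO2), CellTiter-Fluor was added. Signal was taken as fluorescence intensity 1 h later.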
# [2] = target: Gonadotropin-releasing hormone receptor (Homo sapiens) (UniProt P30968); assay: Human gonadotropin-releasing hormone receptor (GnRHR) small molecule agonists, calcium flux assay in GnRHR-HEK293 cells (AID 1920063); further: nearly all actives have a fitted effect of over 35% in size; further: potency means the concentration at half of the fitted maximal effect
# How it was run: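 Compounds dissolved in DMSO are pin-transferred onto dye-loaded GnRHR-HEK293 cells, which were seeded 18 h before at 37 C/5% CO2. Calcium signal is read as fluorescence intensity at 1 s intervals for 3 min.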
# [3] = G protein-coupled receptor (GPCR) small molecule agonists, calcium flux assay: HEK293 wild type cell line counter screen (AID 1920065)
# How it was run: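 Tox21 10K compounds, 15 concentrations each in triplicate, pin-transferred in DMSO onto dye-loaded cells; kinetic read at 480/540 nm for 3 min, 1 s intervals.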
# [4] = p53 small molecule agonists, cell-based qHTS assay with human liver microsomes (AID 1963577);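 further: p53 response element beta-lactamase reporter cells with liver microsomes plus NADPH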
# How it was run: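 16 h, 37 C exposure of p53RE-bla cells to compounds with human liver microsomes and NADPH (0.5 mg/mL final each); detection via LiveBLAzer mixture, 2 h dark at room temperature.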
# [5] = p53 small molecule agonists, cell-based qHTS assay with rat liver microsomes (AID 1963578)
# How it was run: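 With rat liver microsomes and NADPH present (0.5 mg/mL final each), p53RE-bla cells are treated with compound for 16 h at 37 C. LiveBLAzer detection mixture is then applied for 2 h at room temperature in the dark.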
# [6] = p53 small molecule agonists, cell-based qHTS assay with human liver microsomes: qHTS cell viability counter screen (AID 1963579); further: nearly all actives have a fitted effect of over 45% in size; further: potency means the concentration at half of the fitted maximal effect
# How it was run: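 In this multiplexed counter screen, the reporter plates were subsequently treated with CellTiter-Glo so that cell viability, reflected by luminescence, could be recorded for p53RE-bla cells dosed 16 h with compounds under microsomal activation (HLM and NADPH).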
# [7] = p53 small molecule agonists, cell-based qHTS assay (AID 1963582; active means well fitted activation curve with a large enough effect in the signal ratio in the repeat runs, not every such curve was filed as active; the % refers to the signal ratio)
# How it was run: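 16 h compound exposure (37 C) of p53 response element–bla cells, preceded by 5 h recovery at 37 C/5% CO2; read-out via LiveBLAzer B/G FRET substrate, 2 h RT, fluorescence intensity.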
# [8] = target: 5-hydroxytryptamine receptor 2A (Homo sapiens) (UniProt P28223); assay: 5-hydroxytryptamine receptor 2A (HTR2A) small molecule antagonists, cell-based qHTS assay (AID 1963586); further: nearly all actives have a fitted effect of over 45% in size; further: potency means the concentration at half of the fitted maximal effect
# How it was run: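 CHO cells stably expressing human HTR2A were plated for 18 h at 37 C, then loaded with calcium dye for 1 h. Compounds were preincubated 5 min at room temperature before DOI (4 nM solution) was added. Kinetic fluorescence was read for 3 min.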
# [9] = target: 5-hydroxytryptamine receptor 2A (Homo sapiens) (UniProt P28223); assay: 5-hydroxytryptamine receptor 2A (HTR2A) small molecule agonists, cell-based qHTS assay (AID 1963587); further: nearly all actives have a fitted effect of over 30% in size; further: potency means the concentration at half of the fitted maximal effect
# How it was run: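 Kinetic calcium-flux fluorescence (2 min, 1 sec intervals) after compound addition in agonist mode. HTR2A-CHO cells were cultured 18 h, then dye-loaded 1 h at 37 C.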
# [10] = target: Beta-2 adrenergic receptor (Homo sapiens) (UniProt P07550); assay: Adrenergic beta2 receptor (ADRB2) small molecule antagonists, cell-based qHTS assay (AID 1963592); further: series mostly up to about 92 µM; nearly all actives have a fitted effect of over 50% in size
# How it was run: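 Assay format: CHO-ADRB2 cells, 18-20hr seeding at 37C/5% CO2, then compound plus 1nM isoproterenol agonist mix for 0.5hr RT. Homogeneous time-resolved fluorescence cAMP detection after 1hr, expressed as 665/615 nm ratio.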
# [11] = target: D(2) dopamine receptor (Homo sapiens) (UniProt P14416); assay: Dopamine D2 receptor (DRD2) small molecule agonists, cell-based qHTS assay (AID 1963594); further: nearly all actives have a fitted effect of over 35% in size
# How it was run: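 cAMP accumulation in DRD2-HEK293 cells measured by HTRF after 1 h detection; compounds added 10 min before NKH477 (200nM […]) forskolin-analogue stimulation, 30 min at room temperature, with Ro20-1724 present at 0.1 mM final.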
# [12] = target: D(2) dopamine receptor (Homo sapiens) (UniProt P14416); assay: Dopamine D2 receptor (DRD2) small molecule antagonists, cell-based qHTS assay (AID 1963595; active means well fitted inhibition curve with a large enough effect in the signal ratio in the repeat runs, with a control signal flat; the % refers to the signal ratio; further: potency means the concentration at half of the fitted maximal effect)
# How it was run: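 Human DRD2 antagonist qHTS measuring cAMP by HTRF. The cells are exposed to compound for 10 min, then to NKH477 (200 nM) and quinpirole (12 nM) for 30 min at RT, with Ro20-1724 (0.1 mM) present throughout.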
# [13] = target: KiSS-1 receptor (Homo sapiens) (UniProt Q969F8); assay: Human kisspeptin (KISS1R) small molecule agonists, calcium flux assay in KISS1R-HEK293 cells (AID 1920064; active means well fitted curve in the direction sought with a large enough effect in the repeat runs; an effect the other way counts as inactive or inconclusive)
# How it was run: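 Cell line: HEK293, stable human KISS1R. Dye loading 1 h at 37 C after 18 h culture. Read: kinetic fluorescence, 480/540 nm, 3 min at 1 s intervals.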
# [14] = p53 small molecule agonists, cell-based qHTS assay with rat liver microsomes: qHTS cell viability counter screen (AID 1963580); further: nearly all actives have a fitted effect of over 45% in size
# How it was run: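 Rat liver microsome (0.5 mg/mL final) and NADPH (0.5 mg/mL final) co-incubation with compounds for 16 h at 37 C on HCT-116 p53RE-bla cells; cytotoxicity taken from intracellular ATP luminescence.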
# [15] = p53 small molecule agonists, cell-based qHTS assay: qHTS cell viability counter screen (AID 1963581); further: nearly all actives have a fitted effect of over 45% in size; further: potency means the concentration at half of the fitted maximal effect
# How it was run: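 ATP content measured by luminescence in HCT-116 p53RE-bla cells treated 16 h at 37 C, same wells as the reporter screen.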
# [16] = cAMP Responsive Elements (CRE) small molecule agonists, cell-based qHTS assay (AID 1963590)
# How it was run: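 HEK 293T cells stably bearing CRE-bla were plated at 2,000 cells per well and rested 18 h. Compounds, positive controls or DMSO were added for 3 h at 37 C. LiveBLAzer B/G substrate was then loaded for 2 h at room temperature.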
# [17] = cAMP Responsive Elements (CRE) small molecule antagonists, cell-based qHTS assay (AID 1963591; active means well fitted inhibition curve with a large enough effect in the signal ratio in the repeat runs, not every such curve was filed as active; the % refers to the signal ratio)
# How it was run: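 First, CRE-bla HEK293T cells settled 18 h at 37 C. Next, compound and 0.25 uM final NKH477 were applied for 3 h. Last, LiveBLAzer B/G substrate was loaded for 2 h at room temperature.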
# [18] = target: Muscarinic acetylcholine receptor M1 (Homo sapiens) (UniProt P11229); assay: Cholinergic receptor muscarinic 1 (CHRM1) small molecule antagonists, cell-based qHTS assay (AID 1963588); further: nearly all actives have a fitted effect of over 40% in size; further: potency means the concentration at half of the fitted maximal effect
# How it was run: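 Compounds were tested at 15 concentrations in three independent runs. Dye-loaded CHRM1-CHO cells were exposed 5 min at room temperature before stimulation by acetylcholine added at 50nM. Intracellular calcium was read kinetically on FDSS for 3 min.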
# [19] = target: Muscarinic acetylcholine receptor M1 (Homo sapiens) (UniProt P11229); assay: Cholinergic receptor muscarinic 1 (CHRM1) small molecule agonists, cell-based qHTS assay (AID 1963589); further: nearly all actives have a fitted effect of over 35% in size
# How it was run: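 Homogeneous fluorescence calcium flux, agonist mode. Human M1-expressing CHO cells; compound dosed at 15 concentrations, three independent runs; signal sampled every 1 sec.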
# [20] = target: Beta-2 adrenergic receptor (Homo sapiens) (UniProt P07550); assay: Adrenergic beta2 receptor (ADRB2) small molecule agonists, cell-based qHTS assay (AID 1963593);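 further: CHO cells stably overexpressing human ADRB2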
# How it was run: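 CHO cells stably over-expressing ADRB2 were plated overnight at 37C, then dosed with compounds plus a stimulation mix containing 100uM IBMX and 25uM Ro-20-1724 for 0.5hr at room temperature. cAMP was measured by HTRF competition, 1hr.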
# Chain of Beta-2 adrenergic receptor (Homo sapiens) (P07550 whole entry, looked up): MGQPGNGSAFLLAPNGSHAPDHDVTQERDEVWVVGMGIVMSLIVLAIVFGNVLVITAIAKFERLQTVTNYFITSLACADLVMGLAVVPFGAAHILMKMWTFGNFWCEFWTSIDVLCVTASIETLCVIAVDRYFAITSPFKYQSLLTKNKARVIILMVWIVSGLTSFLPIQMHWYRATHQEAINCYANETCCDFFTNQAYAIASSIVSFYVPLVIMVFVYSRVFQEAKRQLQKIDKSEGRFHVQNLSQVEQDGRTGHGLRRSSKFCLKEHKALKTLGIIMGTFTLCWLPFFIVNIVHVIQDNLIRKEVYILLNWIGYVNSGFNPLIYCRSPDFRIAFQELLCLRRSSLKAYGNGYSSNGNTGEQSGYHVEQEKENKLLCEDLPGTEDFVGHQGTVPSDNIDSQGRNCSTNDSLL
# Chain of Muscarinic acetylcholine receptor M1 (Homo sapiens) (P11229 whole entry, looked up): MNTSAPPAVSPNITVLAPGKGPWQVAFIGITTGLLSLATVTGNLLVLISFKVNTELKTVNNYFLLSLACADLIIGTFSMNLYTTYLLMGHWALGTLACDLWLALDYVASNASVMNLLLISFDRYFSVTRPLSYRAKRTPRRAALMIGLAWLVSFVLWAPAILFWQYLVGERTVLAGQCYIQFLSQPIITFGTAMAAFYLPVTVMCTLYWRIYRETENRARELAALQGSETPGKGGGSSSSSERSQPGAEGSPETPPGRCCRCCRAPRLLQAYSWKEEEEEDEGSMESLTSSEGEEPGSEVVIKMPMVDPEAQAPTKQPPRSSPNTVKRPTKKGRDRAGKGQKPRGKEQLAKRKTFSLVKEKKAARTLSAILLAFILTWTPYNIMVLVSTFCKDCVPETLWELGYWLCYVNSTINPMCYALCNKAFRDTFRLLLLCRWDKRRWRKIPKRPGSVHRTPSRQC
# Chain of D(2) dopamine receptor (Homo sapiens) (P14416 whole entry, looked up): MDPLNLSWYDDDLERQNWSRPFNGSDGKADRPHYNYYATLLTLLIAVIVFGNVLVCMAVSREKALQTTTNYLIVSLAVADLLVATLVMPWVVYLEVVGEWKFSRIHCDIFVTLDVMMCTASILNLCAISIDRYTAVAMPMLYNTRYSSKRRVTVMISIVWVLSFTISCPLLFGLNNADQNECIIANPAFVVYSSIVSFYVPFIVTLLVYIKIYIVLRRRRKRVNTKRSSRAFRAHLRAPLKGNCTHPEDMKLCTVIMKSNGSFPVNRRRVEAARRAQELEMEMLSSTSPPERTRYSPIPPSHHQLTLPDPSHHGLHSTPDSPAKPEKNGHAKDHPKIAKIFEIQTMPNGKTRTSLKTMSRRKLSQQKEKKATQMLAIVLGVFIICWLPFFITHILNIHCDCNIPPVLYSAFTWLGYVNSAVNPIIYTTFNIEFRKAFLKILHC
# Chain of KiSS-1 receptor (Homo sapiens) (Q969F8 whole entry, looked up): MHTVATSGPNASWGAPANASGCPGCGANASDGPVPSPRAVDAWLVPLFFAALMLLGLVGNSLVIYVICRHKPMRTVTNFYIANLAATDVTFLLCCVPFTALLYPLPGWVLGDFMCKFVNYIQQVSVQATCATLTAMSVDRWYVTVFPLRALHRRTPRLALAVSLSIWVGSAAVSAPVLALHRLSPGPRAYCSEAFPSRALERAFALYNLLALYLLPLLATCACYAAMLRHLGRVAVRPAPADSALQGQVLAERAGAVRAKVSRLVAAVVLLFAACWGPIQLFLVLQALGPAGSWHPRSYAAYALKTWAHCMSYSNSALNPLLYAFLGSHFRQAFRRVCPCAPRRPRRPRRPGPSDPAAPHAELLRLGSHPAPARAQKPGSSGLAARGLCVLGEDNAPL
# Chain of Gonadotropin-releasing hormone receptor (Homo sapiens) (P30968 whole entry, looked up): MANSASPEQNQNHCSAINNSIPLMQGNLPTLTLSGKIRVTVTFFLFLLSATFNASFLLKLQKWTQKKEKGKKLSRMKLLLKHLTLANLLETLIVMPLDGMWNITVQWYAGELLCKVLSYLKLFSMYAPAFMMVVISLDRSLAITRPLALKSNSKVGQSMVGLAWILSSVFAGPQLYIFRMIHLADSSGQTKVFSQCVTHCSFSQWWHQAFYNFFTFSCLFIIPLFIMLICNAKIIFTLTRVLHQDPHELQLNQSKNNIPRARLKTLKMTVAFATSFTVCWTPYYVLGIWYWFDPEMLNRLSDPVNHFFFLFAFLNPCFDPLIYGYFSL
# Chain of 5-hydroxytryptamine receptor 2A (Homo sapiens) (P28223 whole entry, looked up): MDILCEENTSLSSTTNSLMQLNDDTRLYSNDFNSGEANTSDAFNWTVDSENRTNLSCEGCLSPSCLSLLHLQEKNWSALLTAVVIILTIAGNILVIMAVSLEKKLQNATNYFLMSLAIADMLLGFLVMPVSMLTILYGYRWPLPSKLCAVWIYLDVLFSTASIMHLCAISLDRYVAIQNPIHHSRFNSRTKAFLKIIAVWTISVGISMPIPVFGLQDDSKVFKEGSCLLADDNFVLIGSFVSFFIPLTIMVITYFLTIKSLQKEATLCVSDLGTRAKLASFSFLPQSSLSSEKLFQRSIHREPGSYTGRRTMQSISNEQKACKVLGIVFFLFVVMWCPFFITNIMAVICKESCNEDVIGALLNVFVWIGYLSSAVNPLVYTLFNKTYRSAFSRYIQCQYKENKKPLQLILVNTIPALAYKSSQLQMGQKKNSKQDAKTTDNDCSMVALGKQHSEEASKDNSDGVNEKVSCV
SMILES,Potency [1],Potency [2],Potency [3],Potency [4],Potency [5],Potency [6],Potency [7],Potency [8],Potency [9],Potency [10],Potency [11],Potency [12],Potency [13],Potency [14],Potency [15],Potency [16],Potency [17],Potency [18],Potency [19],Potency [20]
CC(C)c1ccc2c(c1)CC[C@H]1[C@](C)(CN)CCC[C@]21C,12.2 µM (active),11 µM (active),inactive,inactive,inactive,40.8 µM (active),inactive,29.8 µM (active),49 µM (active),inactive,inactive,68.6 µM (active),–,–,–,–,–,–,–,–
COc1nc(C)nc(Cl)c1NC1=NCCN1,inactive,inactive,–,–,–,inactive,–,–,–,inactive,inactive,inactive,inactive,inactive,inactive,inactive,inactive,–,–,–
CCCC(=O)OC,inactive,inactive,inactive,inactive,inactive,inactive,inactive,inactive,inactive,inactive,inactive,inactive,–,inactive,inactive,–,inactive,inactive,inactive,–
C[C@]12C(=O)OC(=O)[C@H]1[C@H]1C=C[C@@H]2C1,inactive,–,inactive,inactive,inactive,inactive,inactive,inactive,inactive,inactive,inactive,inactive,inactive,inactive,inactive,inactive,inactive,inactive,inactive,–
Cc1c(N)c(=O)n(-c2ccccc2)n1C,inactive,inactive,inactive,–,–,inactive,–,inactive,inactive,inactive,inactive,inactive,–,inactive,inactive,inactive,inactive,inactive,–,inactive
CCOC(=O)CC(O)(CC(=O)OCC)C(=O)OCC,inactive,–,inactive,inactive,inactive,inactive,inactive,inactive,inactive,inactive,–,inactive,inactive,inactive,inactive,inactive,inactive,inactive,inactive,inactive
O=S1(=O)N=C(O)c2ccccc21,inactive,inactive,–,–,–,inactive,–,inactive,inactive,inactive,inactive,inactive,inactive,inactive,inactive,inactive,inactive,inactive,inactive,–
CN1CCCN=C1/C=C/c1cccs1,inactive,–,inactive,inactive,inactive,inactive,inactive,inactive,–,inactive,inactive,inactive,inactive,inactive,inactive,inactive,inactive,inactive,inactive,inactive
C[C@H](CCC(=O)O)[C@H]1CC[C@H]2[C@@H]3[C@H](O)C[C@@H]4C[C@H](O)CC[C@]4(C)[C@H]3CC[C@]12C,inactive,–,inactive,inactive,inactive,inactive,inactive,–,–,inactive,inactive,inactive,inactive,inactive,inactive,–,–,inactive,–,–
CC(C)(C)c1ccc(C(=O)O)cc1,inactive,–,inactive,inactive,–,inactive,inactive,inactive,inactive,inactive,inactive,inactive,inactive,inactive,inactive,inactive,inactive,inactive,inactive,inactive
O=C(O)Cc1ccc(Cl)cc1Cl,inactive,–,inactive,inactive,inactive,–,inactive,inactive,inactive,inactive,inactive,inactive,inactive,–,inactive,inactive,inactive,inactive,–,inactive
OC[C@H]1O[C@@H](n2cnc3c(=S)nc[nH]c32)[C@H](O)[C@@H]1O,inactive,–,inactive,–,–,inactive,–,inactive,inactive,inactive,inactive,inactive,inactive,inactive,–,–,inactive,–,inactive,inactive
Nc1ccn([C@@H]2O[C@H](CO)[C@@H](O)[C@@H]2O)c(=O)n1,inactive,–,inactive,–,–,inactive,–,–,–,inactive,inactive,inactive,inactive,inactive,inactive,inactive,inactive,–,–,–
CC(C)(C)C1=CC(=O)C=C(C(C)(C)C)C1=O,inactive,–,inactive,–,–,inactive,–,inactive,inactive,inactive,inactive,inactive,inactive,–,inactive,inactive,inactive,inactive,inactive,–
O=C(Nc1ccccc1)OCC(CN1CCCCC1)OC(=O)Nc1ccccc1 (stereo not given),inactive,–,inactive,–,–,inactive,–,inactive,inactive,inactive,inactive,inactive,inactive,inactive,12.6 µM (active),inactive,inactive,inactive,inactive,–
O=C1c2ccccc2C(=O)N1CCc1noc(-c2ccc(CN3CCCCCC3)s2)n1,inactive,–,inactive,inactive,inactive,inactive,–,inactive,inactive,inactive,inactive,–,inactive,inactive,inactive,–,–,0.273 µM (active),inactive,–
NCCCN1CCOCC1,inactive,–,inactive,–,–,inactive,–,–,inactive,inactive,–,inactive,inactive,inactive,inactive,inactive,–,inactive,inactive,–
